Assay results reported in PubChem BioAssay AID1159580 (chemical genetic matrix, 2015).
About 2,000 (36%) of roughly 5,500 compounds were called active. Inconclusive results (about 18%) are left out. Some of the results follow. Values without a mark were called inactive. Cut-off read from the data, not from the text of the source: active = normalized growth mostly below about 0.91 (no sharp cut-off); inconclusive = no clear call, values can overlap the other calls; inactive = mostly above about 0.92.

Assay: chemical genetic growth profiling, strain panel (AID 1159580);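 note: tested at 20 µM; growth read once vehicle control cultures reached saturation at 30 °C; 1 = growth at the plate median or of vehicle wells; lower values mean less growth of the strain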
Settings: S. cerevisiae deletion strains, growth OD

CN1CCN(C2Cc3ccccc3Sc3ccc(Cl)cc32)CC1 (configuration not stated)
normalized growth (locus YAL013W, strain DEP1, hits give low values): 0.883 (active)
normalized growth (locus YAL040C, strain CLN3, hits give low values): 1
normalized growth (locus YDR363W, strain ESC2, hits give low values): 0.897
normalized growth (locus YER002W, strain NOP16, hits give low values): 1.04
normalized growth (locus YJR075W, strain HOC1, hits give low values): 0.881 (active)
normalized growth (locus YMR307W, strain GAS1, hits give low values): 1.01
normalized growth (locus YNL153C, strain GIM3, hits give low values): 0.587 (active)
normalized growth (locus YNL175C, strain NOP13, hits give low values): 0.915
normalized growth (locus YNL197C, strain WHI3, hits give low values): 0.989
normalized growth (locus YNL224C, strain SQS1, hits give low values): 1.01
normalized growth (locus YOR083W, strain WHI5 (second series), hits give low values): 0.668 (active)
normalized growth (locus YPL055C, strain LGE1, hits give low values): 0.923
